Source: PubChem BioAssay (NCI)
“And” between values parts separate entries of the source, which are not always exact repeats. Identical values can stand only once. The panel holds about 83,000 compounds, 20% with a hit somewhere; the sample as a whole holds those more often.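 48-hour exposure, single concentration, 96-well plates; percent growth endpoint where 0 means no net growth. Active: below 10.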 Values without a mark were called inactive. The source made the active and inactive calls.

Legend:
Test in all cases: NCI-60 one-dose screen, 48 h (100 = growth as untreated, 0 = no growth, -100 = all killed)
Conditions in all cases: 10 µM unless noted
[1] = tested on: SR leukemia
[2] = tested on: RPMI-8226 leukemia
[3] = tested on: OVCAR-8 ovarian
[4] = tested on: OVCAR-5 ovarian
[5] = tested on: OVCAR-4 ovarian
[6] = tested on: SK-OV-3 ovarian
[7] = tested on: IGROV1 ovarian
[8] = tested on: OVCAR-3 ovarian
[9] = tested on: HS 578T breast
[10] = tested on: NCI/ADR-RES ovarian

SMILES	growth [1]	growth [2]	growth [3]	growth [4]	growth [5]	growth [6]	growth [7]	growth [8]	growth [9]	growth [10]
COc1cc(CNC(=O)C[C@H](C)CCC=C(C)C)ccc1OCc1cn(-c2ccccc2F)nn1	73.4%	81.8%	66.5%	94.9%	71.4%	43.6%	81.9%	105%	39.5%	54.8%
Fc1ccccc1CNc1nc(SCCN2CCOCC2)nc2c1cnn2CC(Cl)c1ccc(Br)cc1 (stereo not given)	-3.85% (active)	-6.83% (active)	43.8%	71.3%	45%	58.3%	73.7%	66.7%	17%	33.5%
O=CNc1ccc(-n2cnc3cc(-c4ccc(O)cc4)ccc32)cc1	55.9%	66.1%	82.4%	94.7%	74.9%	111%	118%	68.6%	93.3%	81.6%
CN1C(=O)/C(=C/c2ccco2)S/C1=N/c1nccs1	89.5%	115%	104%	110%	97.8%	106%	106%	114%	111%	101%
Cn1cc(-c2cc3nc(-c4cn(C)c5ncc(Br)cc45)cc(N)n3n2)c2cc(F)ccc21	-23.7% (active)	32.9%	10.5%	31.8%	3.36% (active)	75%	19.8%	20.3%	35%	10.5%
CC1=C(C(=O)OCc2ccccc2)C(c2ccc(N(C)C)cc2)n2c(nc3ccccc32)N1 (stereo not given)	46%	81.4%	95.6%	102%	81.4%	95.4%	84%	92.6%	61.7%	73.2%
S=C(Nc1ccccc1)Nc1ccc(OCc2nc3ccc(Cl)cc3[nH]2)cc1	25.9%	66.7%	87.7%	109%	78.3%	97.1%	87.9%	84.9%	92%	83.7%
CCCCCCCCCc1ccc(C(=O)Nc2cc(C)ccc2C(=O)OC)cc1	90.1%	81.6%	110%	111%	94.5%	107%	118%	124%	106%	109%
CC(=O)Nc1cccc(-n2c(COc3ccc(Br)cc3)nc3ccccc32)c1	79.1% and 87.9%	87.2% and 107%	113% and 114%	105% and 109%	88.1% and 101%	76.5% and 107%	90.7% and 111%	96.9% and 97.7%	78.2% and 106%	89.3% and 104%
CC1=C(C(=O)Nc2ccccc2)C(c2cccc(Cl)c2Cl)n2c(nc3ccccc32)N1 (stereo not given)	6.58% (active)	37%	66.6%	82.8%	49.4%	84.3%	54.9%	42.2%	66%	46.3%
O=C(Nc1ccc(Br)cc1)Nc1ccc(-c2ccc3c(c2)NC(=O)/C3=C\c2ccc[nH]2)cc1	18.4%	32.2%	35.4%	55.3%	33.9%	77.1%	46.9%	12.3%	56%	25.7%
Cc1oc(-c2ccccc2)nc1CN[C@@H]1C[C@@H]2C[C@H]([C@H]1C)C2(C)C	-6.32% (active)	-3.45% (active)	82.6%	30.7%	74.5%	73.5%	37.6%	84.4%	69.2%	-38.1% (active)
NC1(c2ccc(-c3ccc4ncnc(NCc5ccccc5)c4c3)cn2)COC1	101% and 92.4%	117% and 110%	113% and 117%	102% and 103%	106% and 109%	143% and 109%	116% and 108%	106% and 74.8%	105%	104% and 107%
Nc1cc2ccccc2c(=O)n1NC(=O)c1ccccc1	84.3%	94.2%	104%	107%	98.6%	93.5%	90.2%	70.6%	91.4%	102%
CCOc1ccccc1[C@H]1C(C(=O)c2ccc(Cl)cc2)C2(N[C@@H]1c1ccccc1)C(=O)Nc1ccccc12 (stereo not given in full)	-38% (active)	10.9%	28%	14.5%	17.7%	26%	17.9%	25.5%	6.17% (active)	-40.6% (active)
COc1ccc2c(c1)c(-c1cc(N)n3nc(-c4c[nH]c5ccccc45)cc3n1)cn2C	6.54% (active)	-9.07% (active)	-74.7% (active)	-69.7% (active)	-29.8% (active)	-55.6% (active)	-62.4% (active)	-71.1% (active)	-17.9% (active)	-43.3% (active)
O=C(NNC(=S)NC(=O)c1ccccc1)c1ccc(OCc2nc3ccc(Cl)cc3[nH]2)cc1	0.144% (active)	5.01% (active)	-9.91% (active)	-43.7% (active)	16.3%	-17.5% (active)	-46.5% (active)	10.5%	3.54% (active)	-25.3% (active)
CC(=O)Nc1ccc(S(=O)(=O)Nc2ccc(-c3ccc4c(c3)NC(=O)/C4=C\c3ccc[nH]3)cc2)cc1	34.7%	78.3%	98%	79.5%	67.8%	104%	81.2%	141%	98.6%	107%
CN(C)C(=O)c1cc(-c2ccc3ncnc(N4CCc5cc(F)c(Cl)cc54)c3c2)cnc1N	-57% (active)	-34.6% (active)	-8.58% (active)	-15% (active)	-17.5% (active)	-32.8% (active)	-62.5% (active)	-58.1% (active)	-44.2% (active)	-12.5% (active)
O=C(N/N=C/c1ccc(Cl)o1)c1[nH]c2ccc(Br)cc2c1-c1ccccc1	7.2% (active)	1.15% (active)	-56.7% (active)	-24.9% (active)	-22.3% (active)	4.66% (active)	5.37% (active)	-11.3% (active)	3.22% (active)	-79% (active)
C[C@H]1[C@@H](CC(=O)N[C@@H](Cc2coc3ccccc23)B(O)O)O[C@@H]2OC3(C)CC[C@H]4[C@H](C)CC[C@@H]1[C@@]24O3	29.6%	-4.75% (active)	47.1%	-26.1% (active)	33%	58.8%	9.89% (active)	3.84% (active)	-0.841% (active)	19.5%
COc1cc2cc(C(=O)N3C[C@@H](CCl)c4c3cc(OC(=O)N(C)CCSSCCN3CCOCC3)c3ccccc43)[nH]c2c(OC)c1OC	-23.5% (active)	-11.5% (active)	-41.4% (active)	-42.8% (active)	-36.7% (active)	-30% (active)	-27.6% (active)	-1.85% (active)	-15.2% (active)	-33.4% (active)
Cc1ccc(C(=O)C[n+]2cccc3c4ccccc4ccc32)cc1	2.32% (active)	4.63% (active)	22.5%	31.3%	21.1%	33.9%	30.9%	30.3%	27.6%	80.9%
COc1ccc(/C=C/C(=O)c2ccc(S(=O)(=O)NCCNc3nc(N(C)C)nc(N4CCOCC4)n3)cc2)cc1	13.8%	14%	98.5%	95.4%	94.1%	101%	98.5%	100%	104%	89.7%
CC(C)(C)C(=O)c1c2c(c3ccc4c5ccccc5ccc4n13)C(=O)c1ccccc1C2=O	85.5%	96.6%	96.3%	116%	71.2%	118%	95.7%	94.4%	100%	95.5%
